In all, about 33,000 sequences were measured (“E-score (-0.5 to 0.5)”: median about -0.054, highest 2% from about 0.35 on). Shown is part of a subset that was picked to be rich in the highest values.
biological target: T1, Stb5 (UniProt P38699); assay: PBM E-score (8-mer binding enrichment) (E-score (-0.5 to 0.5)); higher = stronger / more preferred TF binding; details: protein concentration: 200 nM; construct: GST-full length
T1 sequence: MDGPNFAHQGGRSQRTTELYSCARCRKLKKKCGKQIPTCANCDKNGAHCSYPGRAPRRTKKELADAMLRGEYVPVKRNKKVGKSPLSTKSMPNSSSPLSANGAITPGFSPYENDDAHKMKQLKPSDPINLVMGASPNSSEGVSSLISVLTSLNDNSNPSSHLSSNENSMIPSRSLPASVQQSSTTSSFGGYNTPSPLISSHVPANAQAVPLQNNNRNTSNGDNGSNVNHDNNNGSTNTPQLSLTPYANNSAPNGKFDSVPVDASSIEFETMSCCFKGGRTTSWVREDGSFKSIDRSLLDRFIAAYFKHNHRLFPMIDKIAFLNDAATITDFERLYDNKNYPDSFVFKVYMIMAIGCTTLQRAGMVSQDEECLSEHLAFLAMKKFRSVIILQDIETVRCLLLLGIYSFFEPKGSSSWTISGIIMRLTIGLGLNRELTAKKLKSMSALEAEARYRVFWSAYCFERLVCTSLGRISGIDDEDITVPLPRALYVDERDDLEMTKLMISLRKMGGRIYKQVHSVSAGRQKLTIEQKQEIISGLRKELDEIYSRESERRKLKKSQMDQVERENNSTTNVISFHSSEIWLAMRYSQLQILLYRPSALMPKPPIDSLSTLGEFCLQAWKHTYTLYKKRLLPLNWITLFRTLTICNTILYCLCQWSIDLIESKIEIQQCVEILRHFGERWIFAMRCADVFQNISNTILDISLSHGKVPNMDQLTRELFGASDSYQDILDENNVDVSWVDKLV
Protocol: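 Universal 'all 10-mer' protein binding microarrays (Agilent AMADID 015681) probed with GST-tagged S. cerevisiae TFs (full-length or DBD) made by in vitro transcription/translation (PURExpress), about 100-200 nM. Bound TF was detected with fluorescent anti-GST. Each ungapped 8-mer (which stands for itself and its reverse complement) is scored by the PBM enrichment score (E-score), a modified Wilcoxon-Mann-Whitney statistic from -0.5 to +0.5, computed with the Universal PBM Analysis Suite. Scale: above 0.35 generally sequence-specific binding.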

| Sequence | PBM E-score |
| --- | --- |
| AACTCATC | -0.116 |
| AATTGCCC | 0.0559 |
| CTAAGGCC | 0.262 |
| AATCCCGA | 0.394 |
| AATCCGCG | 0.21 |
| CAAGCGGA | 0.223 |
| AGGTGTTC | -0.101 |
| GGGGGGTA | 0.0523 |
| ATAATACG | 0.153 |
| CCTGCTAG | -0.0487 |
| ACACCGGT | 0.421 |
| AATGCCGC | 0.448 |
| CGTTCCGC | 0.226 |
| GGCTTCTA | -0.04 |
| CCCGCCGG | 0.39 |
| AGTATTAC | 0.0335 |
| ACCGCCAA | 0.276 |
| AAACCCGC | 0.414 |
| AAGCCGCT | 0.134 |
| ATACCGAG | 0.224 |
| CACGCCGG | 0.268 |
| AGGTTTTA | 0.0721 |
| CGGCGGAA | 0.348 |
| ATTATACC | 0.362 |
| AATCCCCG | 0.452 |

| Sequence | PBM E-score |
| --- | --- |
| GGTGCCGA | 0.292 |
| CGGCATTC | 0.285 |
| GACAAAGA | -0.0701 |
| GCAGACTA | -0.158 |
| GCCGATAA | 0.313 |
| GAGTCCGC | 0.371 |
| CTACCGCC | 0.305 |
| GATCCGGA | 0.227 |
| CAAGTACA | -0.12 |
| GAATTCTA | -0.248 |
| ACGGGCCG | 0.194 |
| CGGACCAC | 0.134 |
| CCGGGTCA | 0.176 |
| CACCGGGC | 0.375 |
| AATTGCCG | 0.354 |
| GGCCTTAA | 0.377 |
| CCCTATAG | -0.104 |
| CAAAGCCC | 0.285 |
| ACGGACCT | 0.426 |
| CAGGCCCG | 0.109 |
| AATATCCA | -0.00669 |
| CGGCAGGA | 0.134 |
| TGTAACAA | -0.111 |
| CTATAATC | 0.019 |
| AACAGGCA | -0.186 |

| Sequence | PBM E-score |
| --- | --- |
| CCGCGGTA | 0.399 |
| CATCACCG | 0.251 |
| AGCGGGAT | 0.25 |
| ATCCGCCA | 0.18 |
| GGGAGGCA | 0.111 |
| AAATGCTA | -0.223 |
| CAAGTCCA | -0.171 |
| AGGGGTTC | -0.15 |
| ACCCCCCG | 0.204 |
| CTGCGGTA | 0.254 |
| AAACTCCG | 0.463 |
| CACCGAGA | 0.151 |
| AGAGTTTA | -0.0332 |
| CTCCGTTA | 0.299 |
| CTCTCCGC | 0.0985 |
| ACGCCGTG | 0.297 |
| GACCGCTC | 0.267 |
| CCAGGAGG | -0.238 |
| TACCCCCA | -0.114 |
| AAGTACCA | -0.0936 |
| AGGGCGAG | -0.295 |
| CGGCTTAA | 0.351 |
| ATAATGCC | 0.386 |
| ACCGGTAC | 0.397 |
| CTCACCGA | 0.248 |

| Sequence | PBM E-score |
| --- | --- |
| AGGGGCGC | -0.0545 |
| CGGGAATA | 0.456 |
| AAAGTAAG | -0.119 |
| ACTCTCTA | -0.205 |
| AGTCCGGG | 0.274 |
| AACCCCCC | 0.0126 |
| CACCAGCG | -0.06 |
| CCATACCG | 0.202 |
| GAACCCGA | 0.0501 |
| ATACCGCC | 0.434 |
| GCACCGGC | 0.353 |
| AACTCCCT | -0.0261 |
| AGACCGGC | 0.313 |
| GAGACCGA | 0.257 |
| CGGCTCTC | -0.0773 |
| AATATATT | 0.208 |
| AAACGAGC | -0.209 |
| ACGGGAAC | 0.205 |
| AGTGATAA | -0.0882 |
| CGCGGGGC | 0.321 |
| ACGATTAT | 0.0316 |
| ACCAGTGA | -0.215 |
| AGCGGACG | 0.284 |
| AAGTCCGG | 0.43 |
| CTGCTATA | 0.0793 |

| Sequence | PBM E-score |
| --- | --- |
| CTACTCCC | -0.0111 |
| AATGGCAT | 0.0389 |
| CCGTCTCC | 0.22 |
| CGCCGATA | 0.36 |
| CGCAAAGA | 0.016 |
| GGCGGGGA | 0.366 |
| ACGGCGTC | 0.392 |
| CAGCAGGA | -0.194 |
| GACCCCGC | 0.391 |
| CCACCGAC | 0.346 |
| CGGGTTAA | 0.221 |
| GGCGAGTA | -0.101 |
| CTGTCGGA | 0.349 |
| AAAGCCGC | 0.365 |
| ACCGGCAT | 0.337 |
| AGTACCAG | -0.0537 |
| CCCCGGGG | 0.393 |
| CCGCCGGA | 0.309 |
| GAGCGGCA | 0.357 |
| AGACCCCC | -0.165 |
| GCCCCTAC | 0.076 |
| TAACAGTA | -0.227 |
| AGGCGGGC | 0.275 |
| CGAGGCTA | -0.0771 |
| GACCGCGC | 0.246 |

| Sequence | PBM E-score |
| --- | --- |
| GGGATGTA | -0.0169 |
| CTTCAAAG | -0.124 |
| TTATAGAA | -0.0532 |
| CTTCTGTA | -0.09 |
| ATTCCGTC | 0.141 |
| ACTCGGCA | 0.00054 |
| GTCTTAAA | 0.179 |
| GGCGGTCA | 0.342 |
| TACACCTA | -0.109 |
| ATTGTCCA | -0.191 |
| ACCACAGA | -0.0655 |
| ACCCCGCC | 0.463 |
| CGGGCATA | 0.419 |
| ACTATTCA | -0.084 |
| CCCGAGAG | 0.0886 |
| AGTTCCGC | 0.361 |
| AGTTCAGC | -0.299 |
| AAGCTCCG | 0.429 |
| ACCGCACG | 0.153 |
| AGGTACTA | 0.16 |
| AATGGTGA | -0.231 |
| AGCGACTG | -0.328 |
| AACCGCTG | 0.0244 |
| CGCGCATA | 0.112 |
| TCTGCAGA | 0.00207 |

| Sequence | PBM E-score |
| --- | --- |
| TACAACCA | -0.0508 |
| CTGGACTA | -0.143 |
| ATCGGGGG | 0.289 |
| GCTTGGCC | 0.143 |
| AGGTTCTA | 0.0114 |
| AGACCGAG | 0.177 |
| ATTACCTC | 0.0374 |
| ACCACCCA | -0.217 |
| AATGACCG | 0.365 |
| GGCCGACA | 0.327 |
| GGGCGCTA | 0.0264 |
| ACGCTTTC | -0.205 |
| ACGTCGTC | -0.0716 |
| CAAACACA | -0.126 |
| AATTACCG | 0.395 |
| GCGACGGA | 0.283 |
| AGAGTCCC | 0.0723 |
| CAGGCCGA | 0.153 |
| AAACCGAA | -0.0132 |
| CCTATCAG | -0.131 |
| TAGTCGGA | 0.355 |
| CTTTAAGA | 0.0831 |

— the supplement of paper PMC3334620
